According to PubChem BioAssay AID485273 (Sanford-Burnham Center for Chemical Genomics, 2010):
The whole screen tested about 330,000 compounds, of which about 1,500 (0.45%) were called active. Shown is part of a subset that was picked to be rich in actives. Values without a mark were called inactive. Cut-off read from the data, not from the text of the source: active = inhibition above about 45% (passing the limit was not always enough); inconclusive = no clear call, values can overlap the other calls.

biological target: Ubiquitin-conjugating enzyme E2 N (Homo sapiens) (UniProt P61088); experiment: blockers of UBC13 ubiquitin chain synthesis – biochemical, TR-FRET, uHTS, primary screen (AID 485273); settings: UBC13 polyubiquitin chain formation, at 20 µM, hits give high values
Sequence (P61088 whole entry, looked up): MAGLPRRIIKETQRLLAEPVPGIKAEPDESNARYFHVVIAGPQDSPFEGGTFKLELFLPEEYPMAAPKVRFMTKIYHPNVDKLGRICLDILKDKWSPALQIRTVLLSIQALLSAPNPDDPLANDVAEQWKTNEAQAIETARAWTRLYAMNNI

| SMILES | inhibition |
| --- | --- |
| N#CCCn1ncc2ccccc21 | 0.9% |
| CN1CCN(CCCNC(=O)c2ccc(/C=C3\Oc4ccccc4N(Cc4ccc(Cl)cc4)C3=O)cc2)CC1 | 80.8% (active) |
| CC(C)(c1ccccc1)c1ccc(OCCN)cc1 | 16.7% |
| COCCNC(=O)C(c1ccc(C)o1)N(Cc1cccs1)C(=O)c1snc(C(N)=O)c1N (centres undefined) | 4.7% |
| CC(=O)c1ccc(S(=O)(=O)Nc2ccc(C(=O)NCC(c3ccccc3)N(C)C)cc2)cc1 (centres undefined) | 1.5% |
| CC(C)(C)CN1C(=O)C(=O)NC[C@H]1Cc1cccc2ccccc12 | 4% |
| C=CCn1c(=S)sc2c(=O)[nH]c(C)nc21 | -13.8% |
| COc1ccc(NC2=CC(=S)NC(C)(C)C2)cc1 | -9.8% |
| COc1ccc(CNS(=O)(=O)c2ccc(NC(=O)N3CCCCC3)cc2)cc1 | -9.2% |
| CCC1=Nc2cc(C(=O)NCCN3CCCC3)ccc2Sc2ccc(C)cc21 | 17.6% |
| OCC1(CCOc2ccccc2)CCN(Cc2cn[nH]c2-c2ccccc2)CC1 | 2.5% |
| CCCCN(C)CCCNC(=O)c1cc(-c2cccs2)nc2ccccc12 | 48.3% (active) |
| CN(C)[C@@H]1C(=O)C(C(N)=O)=C(O)[C@@]2(O)C(=O)C3=C(O)c4c(O)ccc(Cl)c4[C@@H](O)[C@H]3C[C@@H]12 | 6.5% |
| O=C(c1ccccc1)c1ccc(C(=O)N2CCN(c3ccccc3)CC2)cc1 | 4.4% |
| COc1ccc(-c2nnc3ccc(SCc4ccccc4)nn23)cc1 | 49.1% (active) |
| CN(C)c1nc(N)nc(Cn2nnc(-c3ccc(C(F)(F)F)cc3)n2)n1 | 4% |
| COCCCNC(=O)Cn1cc(C(=O)C2CC2)c2ccccc21 | 11.8% |
| CC(C)(C)Oc1ccccc1Nc1nc(NCCO)nc(N2CCCC2)n1 | 8.7% |
| COc1ccccc1NC(=O)CSc1nnc(-c2ccoc2C)n1CCc1ccccc1 | 94.2% (active) |
| CCOCCCNS(=O)(=O)Cc1ccccc1 | -13.7% |
| COc1ccc(CNC(=O)C2CCN(S(=O)(=O)c3ccc(SC)cc3)CC2)cc1 | 6.2% |
| c1ccc(-c2ccccc2OCCN2CCCCC2)cc1 | 5.8% |
| COc1ccccc1-c1sc2ccccc2c1C#CC1(O)CCCCC1 | -2.3% |

| SMILES | inhibition |
| --- | --- |
| COCc1cc(=O)[nH]c2cc(NC(=O)C(F)(F)F)c(C)cc12 | 8.5% |
| CCN(CC)CCN(C(=O)c1cccc([N+](=O)[O-])c1)c1nc2ccc(OC)cc2s1 | -0.4% |
| COc1ccc(C(C(=O)NC2CCCCC2)N(C(=O)c2snc(C(N)=O)c2N)c2ccccc2OC)cc1 (centres undefined) | 8.5% |
| O=C(CSc1ccc2nnc(-c3ccccc3)n2n1)N1CCCc2ccccc21 | 8.9% |
| COc1cccc(CNS(=O)(=O)c2cc3c(cc2C)n(C)c(=O)c(=O)n3C)c1 | 20% |
| CCCNC(=O)NC(=O)COC(=O)CC(NC(N)=O)c1ccc(Cl)cc1 (centres undefined) | 1% |
| CCN(CC(=O)NCc1cccs1)C(=O)c1cccc(S(=O)(=O)Nc2ccccc2OC)c1 | 49.7% (active) |
| O=C(c1ccc[nH]c1=S)N1CCN(S(=O)(=O)c2ccc(Br)cc2Cl)CC1 | 1.2% |
| Cc1ccccc1-n1cc(CNC(=O)C2CCC(=O)N(C3CC3)C2)cn1 (centres undefined) | 8.4% |
| CCCCN1C(N)=NC[C@@H]1Cc1ccccc1 | -6.3% |
| O=C(Cc1ccc(-n2c(=O)[nH]c3ccccc3c2=O)cc1)N1CCN(c2cccc(Cl)c2)CC1 | -5.1% |
| CCCCNC(=S)N/N=C1\CCCCc2ccccc21 | 0.6% |
| O=c1c2c(nc3n1CCCCC3)sc1c(O)cccc12 | 80% (active) |
| Cc1nc(N2CCOCC2)c2c(C)c(C(=O)Nc3ccc(C(F)(F)F)cc3)sc2n1 | 5.6% |
| CN(C)c1ccnc2sc3c(=O)n(Cc4ccccc4)cnc3c12 | 48% (active) |
| Cc1cccc(OCC(O)CN2CCN(CCN3C(=O)c4cccc5cccc(c45)C3=O)CC2)c1C (centres undefined) | 83% (active) |
| COc1ccc2sc(N(CCCN(C)C)C(=O)c3ccc(S(=O)(=O)N(C)C4CCCCC4)cc3)nc2c1 | 15.5% |
| FC(F)Oc1ccccc1C1CC(c2ccc(Br)s2)Nc2ncnn21 (centres undefined) | -2.2% |
| CCOC(=O)c1c(S(=O)(=O)Nc2cccc(Cl)c2)c(C)n(C)c1C | -2.9% |
| O=C(O)/C(=C/c1cccnc1)NC(=O)c1ccccc1 | 7.7% |
| c1ccc2c(CCN3CCNC[C@H]3Cc3cccc4ccccc34)cccc2c1 | 46.1% (active) |
| O=C(CCl)NNc1nc(-c2ccccc2)c2cc(Cl)ccc2n1 | -10.6% |
| O=C(CSc1n[nH]c(-c2cccnc2)n1)Nc1ccnc2ccccc12 | 21.1% |

| SMILES | inhibition |
| --- | --- |
| CCN(CC(=O)Nc1cc(Cl)ccc1C)C(=O)CSCc1ccc(C)cc1 | 0.3% |
| Cc1ccc(N(C(=O)c2snc(C(N)=O)c2N)C(C(=O)NCC2CCCO2)c2c[nH]c3ccccc23)cc1 (centres undefined) | 75% (active) |
| COc1ccc(C(=O)Nc2ccc(-n3nncc3C(C)(C)C)cc2)cc1 | -4.8% |
| COc1cc(NC(=O)c2ccc(CNc3c(N4CCCC4)c(=O)c3=O)cc2)cc(OC)c1OC | -3.8% |
| CCCC[C@@H]1CN=C(N)N1CCc1cccc(F)c1 | 13.5% |
| O=C(COc1ccc(Br)cc1F)NCC1(N2CCCCC2)CCCCC1 | -5.1% |
| COc1ccccc1C(=O)N1C(CC(=O)Nc2ccccc2C)C(=O)NC2CCCCC21 (centres undefined) | -2.3% |
| COc1cccc(/C=C2\Sc3ccc(C(=O)NCC4CCCO4)cc3N(C)C2=O)c1 (centres undefined) | -7.4% |
| CN1CCC(CN)(N2CCN(c3ccccc3)CC2)CC1 | 57.8% (active) |
| O=C(Nc1cccc(C(=O)NC2CC2)c1)c1ccc(F)c(S(=O)(=O)N2CCOCC2)c1 | 3.1% |
| COc1cccc2sc3cc(NCC[C@@H]4CCCN4C)ccc3c(=O)c12 | 45.1% (active) |
| O=c1cc(CO)oc(C(Nc2cccc([N+](=O)[O-])c2)c2ccccn2)c1O (centres undefined) | 94.8% (active) |
| COc1ccc(C(=O)N(C)CC(O)c2ccccc2)cc1OC1CCN(C(C)=O)CC1 (centres undefined) | -0.4% |
| Cc1cc(C)nc(N2C(=O)CC(Cc3ccccc3)C2=O)n1 (centres undefined) | -12.4% |
| CCOC(=O)c1ccc(Nc2cc3ccccc3c(=O)[nH]2)cc1 | -38.5% |
| CCOC(=O)C1CCN(Cc2coc3ccc(Cl)cc3c2=O)CC1 | -15.5% |
| CC(C)(C)c1ccc(S(=O)(=O)N2CCN(C(=O)c3ccc4c(c3)C(=O)N(Cc3ccncc3)C4=O)CC2)cc1 | 6.4% |
| Cc1nn(CCCC(=O)NCc2ccccc2Cl)c(=O)c2nccn12 | -2.4% |
| O=C(NCc1ccco1)c1ccc(NS(=O)(=O)c2cccc([N+](=O)[O-])c2)cc1 | -4.6% |
| CC(C)OCCCNC(=O)CN1C(=O)/C(=C/c2ccccc2F)Oc2ccccc21 | 1% |
| CNC(=S)NNC(=O)c1ccc(N(C)C)cc1 | -10.9% |
| CC(CC(=O)N1CCN(c2ccccc2)CC1)c1ccccc1 (centres undefined) | 9.2% |
| NC(N)=Nc1nc(-c2ccccc2)c2cc(Cl)ccc2n1 | 51.4% (active) |

| SMILES | inhibition |
| --- | --- |
| CCc1ccc(NC(=O)N[C@H](C(=O)O)C(C)CC)cc1 (some centres undefined) | 10% |
| CCCC[C@@H]1CN=C(N)N1CCc1cc(C(F)(F)F)cc(C(F)(F)F)c1 | 66.9% (active) |
| O=C(CCn1c(=O)oc2ccccc21)Nc1ccon1 | -0.5% |
| Cc1ccc(N2C(=O)N3[C@@H]4c5ccccc5OC[C@@H]4[C@@H](c4ccccc4)[C@@]3(C)C2=O)cc1 | 6.8% |
| CC(C)c1ccccc1OCC(O)CN(CC(O)COc1cccc2ccccc12)C(C)C (centres undefined) | 10.8% |
| COc1ccc(S(=O)(=O)N2CCN(CC(=O)NCC3(N4CCOCC4)CCCCC3)CC2)cc1 | -8.4% |
| CN(C)CCN(C(=O)CN1C(=O)c2ccccc2C1=O)c1nc2cc3c(cc2s1)OCCO3 | 6.7% |
| Cc1cc(C)cc(OCC(=O)NCc2cc(C)nc3ccccc23)c1 | 7.7% |
| COc1ccc(N(C(=O)c2snc(C(N)=O)c2N)C(C(=O)NC2CCCC2)c2ccco2)cc1OC (centres undefined) | 80.3% (active) |
| COc1cc(CNCc2ccc(OC)c3ccccc23)cc(OC)c1OC | 5.5% |
| COc1ccc(N(C(=O)c2snc(C(N)=O)c2N)C(C(=O)NC2CCCC2)c2ccc(C)o2)c(OC)c1 (centres undefined) | 12.9% |
| CCOC(=O)c1cccc(NS(=O)(=O)c2c(C(=O)N3CCCCCC3)c(C)n(C)c2C)c1 | 46.1% (active) |
| O=C(CCCOc1ccccc1)NCc1ccco1 | 6.4% |
| Cc1sc2ncnc(N3CCC(C(=O)Nc4ccc(F)cc4Cl)CC3)c2c1C | 17.7% |
| CCCCOCCCNC(=O)c1ccccc1OCC | 1.4% |
| Cc1c(C(=O)N2CCN(c3ccc(F)cc3)CC2)oc2c1C(=O)CCC2 | 3.2% |
| CCN(CC)S(=O)(=O)c1ccc2[nH]c(=O)cc(C(=O)N(C)C3CCS(=O)(=O)C3)c2c1 (centres undefined) | -6.2% |
| CC(=O)N1CCC(N(C(=O)Nc2ccc(Cl)cc2)C(C)C)CC1 | -2.5% |
| CCC(C(=O)NC1CCCCC1)N(C(=O)c1snc(C(N)=O)c1N)c1ccc(OC)cc1OC (centres undefined) | 14.4% |
| Cc1cccc2c(=O)n3c(nc12)CCCCC3 | 6.4% |
